# Patent US20240035010, “COMPOSITIONS COMPRISING A VARIANT POLYPEPTIDE AND USES THEREOF” (Arbor Biotechnologies, Inc., published 2024)
# T1: variant nuclease E154G/L38G/K221G combination (P14R, D32R, I61R, E311R, E154G, L38G, K221G)
# T1 chain: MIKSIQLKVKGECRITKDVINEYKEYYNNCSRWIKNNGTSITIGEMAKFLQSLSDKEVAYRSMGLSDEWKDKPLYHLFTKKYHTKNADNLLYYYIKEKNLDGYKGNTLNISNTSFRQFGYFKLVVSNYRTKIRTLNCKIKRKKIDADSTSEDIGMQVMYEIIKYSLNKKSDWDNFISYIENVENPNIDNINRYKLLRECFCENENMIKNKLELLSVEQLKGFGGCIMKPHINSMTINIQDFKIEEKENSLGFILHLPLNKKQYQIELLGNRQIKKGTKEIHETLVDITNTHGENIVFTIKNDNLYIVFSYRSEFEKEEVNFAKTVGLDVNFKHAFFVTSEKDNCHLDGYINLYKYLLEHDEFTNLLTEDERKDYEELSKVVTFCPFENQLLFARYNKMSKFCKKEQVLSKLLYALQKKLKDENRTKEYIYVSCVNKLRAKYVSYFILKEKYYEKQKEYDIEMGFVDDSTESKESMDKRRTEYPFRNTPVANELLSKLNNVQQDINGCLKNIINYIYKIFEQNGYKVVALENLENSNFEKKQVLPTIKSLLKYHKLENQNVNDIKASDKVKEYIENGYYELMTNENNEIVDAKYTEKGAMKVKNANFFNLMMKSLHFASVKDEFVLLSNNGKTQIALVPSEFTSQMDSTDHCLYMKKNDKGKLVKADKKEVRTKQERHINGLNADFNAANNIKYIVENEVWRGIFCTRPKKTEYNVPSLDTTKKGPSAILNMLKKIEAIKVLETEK
# Assays:
# Settings in all cases: tags: pcDNA3.1 expression
# [1] = biological target: T1, variant nuclease E154G/L38G/K221G …; experiment: cell_activity; PAM 5'-TTTG-3'
# Method: (§1) Approximately 16 hours prior to transfection, 25,000 HEK293T cells in DMEM/10% FBS+Pen/Strep (D10 media) were plated into each well of a 96-well plate. On the day of transfection, the cells were 70-90% confluent. For each well to be transfected, a mixture of Lipofectamine 2000™ and Opti-MEM™ was prepared and incubated at room temperature for 5 minutes (Solution 1). After incubation, the Lipofectamine 2000™:Opti-MEM™ mixture was added to a separate mixture containing nuclease plasmid, RNA guide plasmid, and Opti-MEM™ (Solution 2). In the case of negative controls, the RNA guide plasmid was not included in Solution 2. Solutions 1 and 2 were mixed by pipetting up and down, then incubated at room temperature for 25 minutes. Following incubation, the Solution 1 and 2 mixture was added dropwise to each well of a 96-well plate containing the cells. Approximately 72 hours post transfection, cells were trypsinized by adding TrypLE™ to the center of each well and incubating at 37° C. for approximately 5 minutes. D10 media was then added to each well and mixed to resuspend cells. The resuspended cells were centrifuged at 500 g for 10 minutes to obtain a pellet, and the supernatant was discarded. […]
# (§2) The percentage of NGS reads containing indels (% indels) were calculated. […]
# [2] = biological target: T1, variant nuclease E154G/L38G/K221G …; experiment: cell_activity; PAM 5'-TTTA-3'
# Method: as §1, §2
# [3] = biological target: T1, variant nuclease E154G/L38G/K221G …; experiment: cell_activity; PAM 5'-ATTG-3'
binder,measurement,setting,value
AAVS1 crRNA ; AAVS1 target (ssRNA ; dsDNA) RNA: CUUGUUGUAUAUGUCCUUUUAUAGGUAUUAAACAACUGAGAAUGGUGCGUCCUAGG DNA 1: TGAGAATGGTGCGTCCTAGG DNA 2: CCTAGGACGCACCATTCTCA,indel activity,[1],0.19 fold of WT
VEGFA crRNA ; VEGFA target (ssRNA ; dsDNA) RNA: CUUGUUGUAUAUGUCCUUUUAUAGGUAUUAAACAACUCCAGACCACCAAUGGGCAC DNA 1: TCCAGACCACCAATGGGCAC DNA 2: GTGCCCATTGGTGGTCTGGA,indel activity,[2],0.06 fold of WT
EMX1 crRNA ; EMX1 target (ssRNA ; dsDNA) RNA: CUUGUUGUAUAUGUCCUUUUAUAGGUAUUAAACAACCCGCCGCUUCCUGAGCCAUC DNA 1: CCGCCGCTTCCTGAGCCATC DNA 2: GATGGCTCAGGAAGCGGCGG,indel editing activity,[3],0.17 fold of WT
